# An excerpt weighted towards active compounds, which were near 5.8% of everything screened.
# uPA generation: qHTS for Inhibitors of Cell Surface uPA Generation; hit rate 0.31% among 330,000; Potency, µM (top dose mostly 38.3 µM), without a hit: at the highest dose activity change, negative = inhibition, most hits filed as inhibitors; cell surface uPA generation assay, qHTS; active = well fitted inhibition curve with a large enough effect; inconclusive = small, poorly fitted or top-dose-only effect; inactive = no such curve, though single readings can be large or run the other way; tested in mouse RAW 264.7 cells; note: potency is the fitted concentration of half-maximal effect; % is set by controls: 0 for no effect and ±100 for the full control effect; nearly all actives have a fitted effect of over 55% in size
# RORg inh: qHTS for inhibitors of ROR gamma transcriptional activity; Nuclear receptor ROR-gamma (Mus musculus), P51450; Drosophila S2 Gal4-RORgamma UAS-luciferase reporter, 20 h; Potency, µM (series often up to 53.6 µM), for the others: at the top dose activity change, negative = inhibition, hits mostly inhibitors; hit rate 5.4% among 310,000; note: potency is the fitted concentration of half-maximal effect; % is set by controls: 0 for no effect and ±100 for the full control effect; nearly all actives have a fitted effect of over 60% in size
# Target sequence (P51450 whole entry, looked up, the tested form may be a part): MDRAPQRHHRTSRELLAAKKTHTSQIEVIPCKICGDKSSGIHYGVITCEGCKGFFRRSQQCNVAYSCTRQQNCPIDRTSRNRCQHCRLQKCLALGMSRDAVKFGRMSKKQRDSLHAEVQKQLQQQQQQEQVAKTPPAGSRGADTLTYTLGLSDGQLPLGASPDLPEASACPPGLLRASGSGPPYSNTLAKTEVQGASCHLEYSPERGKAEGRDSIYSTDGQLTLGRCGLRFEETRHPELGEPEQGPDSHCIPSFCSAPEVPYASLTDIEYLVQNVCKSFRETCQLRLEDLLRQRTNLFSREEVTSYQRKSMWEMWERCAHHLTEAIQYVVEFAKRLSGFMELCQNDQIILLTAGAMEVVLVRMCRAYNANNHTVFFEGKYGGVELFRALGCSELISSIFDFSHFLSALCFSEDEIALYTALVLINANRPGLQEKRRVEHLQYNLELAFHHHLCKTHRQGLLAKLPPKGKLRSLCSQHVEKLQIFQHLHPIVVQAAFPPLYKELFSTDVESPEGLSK
#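 Luminescence from a UAS-regulated Photinus luciferase reporter in stably transfected Drosophila Schneider cells is measured; decreased signal marks ROR gamma inhibition. Fusion expression is induced by 700 uM copper sulfate for 20 hr.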
# TRPV1 PAM: HTS Assay for Compounds that Act as Potentiators of the Vanilloid Receptor 1. Transient receptor potential cation channel subfamily V member 1 (Homo sapiens), Q8NER1. hit rate 0.02% among 320,000. potentiation, % at 8.33 µM. TRPV1-expressing cells, Fluo-8 calcium influx, capsaicin EC20 potentiation; in the data active = potentiation above about 80%; inconclusive = between about 30% and that limit; note: 0% is about no effect
#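 TRPV1-expressing cells were cultured overnight at 35.5C and loaded with Fluo-8 calcium dye for 40 to 90 min at room temperature. After a 10 s baseline, compound was added and calcium influx was read kinetically for 3 min (ex 480/em 520 nm).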
# TRPV1 agonist: HTS Assay for Compounds that Act as Agonists of the Vanilloid Receptor 1 | Transient receptor potential cation channel subfamily V member 1 (Homo sapiens), Q8NER1 | TRPV1-expressing cells, Fluo-8 calcium influx, agonist mode | activation, % at 8.33 µM | hit rate 0.19% among 320,000; in the data active = activation above about 80%; inconclusive = between about 30% and that limit; note: 0% is about no effect
#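 TRPV1-expressing cells were cultured overnight at 35.5C and loaded with Fluo-8 calcium dye for 40 to 90 min at room temperature. After a 10 s baseline, compound was added and calcium influx was read kinetically for 3 min (ex 480/em 520 nm).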
# VP16 counter: VP16 counterscreen qHTS for inhibitors of ROR gamma transcriptional activity; Drosophila S2 Gal4-VP16 UAS-luciferase, luminescence, 20 h; Potency, µM (top dose mostly 53.6 µM), for the others: at the highest dose activity, negative = inhibition, actives largely listed as inhibitors; AID 2546, 2010; hit rate 3.5% among 310,000;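 note: Gal4-VP16 expression switched on by copper sulfate through the metallothionein promoter; potency is the fitted concentration of half-maximal effect; % is set by controls: 0 for no effect and ±100 for the full control effect; nearly all actives have a fitted effect of over 50% in size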
# * hit, by the source's call; ? = inconclusive; · = no result shown; ! = a repeat was not active; [ ] = dose if it differs, or a comment. Unless noted, calls come from the whole dose curve; as a rule, active = well fitted curve in the direction sought with a large enough effect; inconclusive = small, poorly fitted or top-dose-only effect, or another doubt; inactive = no such curve, though single readings can be large; an effect the other way counts as inactive or inconclusive.
SMILES,uPA generation,RORg inh,TRPV1 PAM,TRPV1 agonist,VP16 counter
COc1cc2cc(C(=O)N(C)C3CCS(=O)(=O)C3)[nH]c2cc1OC (configuration not stated),-3%,20µM*,?,0,2%
COC(=O)NC(c1ccccc1)C(C#N)C(=O)OC (configuration not stated),·,-16%[10 µM],·,·,-3%[10 µM]
Cc1cc(C(=O)N/N=C/c2ccc([N+](=O)[O-])o2)c(C)o1,10µM*,-41%,-3,0,?
COc1cccc(-c2c(C(=O)N/N=C/c3ccsc3)nnn2-c2nonc2N)c1,13%,-20%,?,-5,?
Cc1sc(NC(=S)Nc2ccc(F)cc2)c(C(N)=O)c1C,3%,8.9µM*,27,-3,11µM*
O=C(CN1CCCC1)Nc1sc2c(c1C(=O)Nc1ccc(Br)cc1)CCC2,4%,2µM*,-12,16,3.5µM*
CCN1CCCc2cc(CN(CCN3CCOCC3)C(=S)Nc3ccccc3OC)ccc21,3%,10µM*,2,-3,-14%
S=c1[nH]nc(-c2ccccn2)n1/N=C/c1cccs1,-1%,-38%,-6,-1,4%
Cc1cc(C)cc(NS(=O)(=O)c2ccc(NC(=S)NC(=O)c3cccs3)cc2)c1,7%,0.79µM*,11,-3,1µM*
Cc1ccc(C(=O)NCc2ccco2)cc1Br,·,24%,-1,9,7%
CNC(=O)Nc1ccc(C2SCCS2)cc1,-4%,25%,-25,29,20%
CCOC(=O)N(C)c1ccc(C(O)(C(F)(F)F)C(F)(F)F)cc1,6%,25%,-12,-1,-3%
Cc1ccc(NS(=O)(=O)c2cc(C(=O)N(C)C3CCN(C)CC3)ccc2Cl)cc1Cl,-8%,·,·,·,·
CC1CC(C)CN(S(=O)(=O)c2ccc(C(=O)OCC(=O)NCCN3C(=O)CSC3=O)cc2)C1 (configuration not stated),-2%,6%,5,-1,7%
O=C(N/N=C/c1cc(Br)cc(Br)c1O)c1cccc(N2CCCC2=O)c1,2%,3.5µM*,14,2,10µM*
CCC1=NN2C(=N)/C(=C\c3cccn3-c3ccc(Cl)cc3)C(=O)N=C2S1,6%,?,6,-3,-7%
COc1ccccc1NC(=S)NC(=O)CCc1ccccc1,-1%,13µM*,26,0,10µM*
Cc1ccccc1Cn1c(Cc2ccccc2)nc2ccccc21,-4%,5.6µM*,-1,?,?
O=C(COc1ccccc1)Nc1nnc(-c2ccc3c(c2)CCCC3)o1,?,5.6µM*,8,-5,3.5µM*
CCOC1(OCC)C(c2ccc(Cl)cc2)C(C#N)(C#N)C1(OCC)OCC (configuration not stated),-10%,13µM*,-10,14,-63%
COc1cc(C(=O)NC(C(=O)Nc2cccc(C(C)=O)c2)C(C)C)cc(OC)c1OC (configuration not stated),0%,-35%,-8,6,15%
S=c1nc(-c2ccccc2)[nH]c2ccccc12,1%,0.79µM*,3,6,7.1µM*
C=C(C)C1Cc2c(C)nn(-c3nc(C)cc(C)n3)c2C1 (configuration not stated),-4%,0.35µM*,-14,24,2µM*
CC(C)CO/N=C1/C[C@@H](O)[C@@H](O)[C@@H]2[C@@H]3C(=O)N(c4cccc(Oc5ccccc5)c4)C(=O)[C@H]3CC[C@@H]12,·,-4%[10 µM],·,·,-7%[10 µM]
CCc1cccc(-n2c(SCC(=O)c3c(N)n(C4CC4)c(=O)[nH]c3=O)nnc2N2CCOCC2)c1,5%,·,·,·,·
SMILES,uPA generation,RORg inh,TRPV1 PAM,TRPV1 agonist,VP16 counter
CCOC(=O)Cc1cc(=O)n2[nH]c(C)c(-c3ccc(OC)cc3)c2n1,7%,-15%[0.365 µM],8,-4,·
c1ccc(CCNc2ncnc3ccccc23)cc1,?,1.1µM*,-24,?,0.56µM*
Cc1ccc(N=c2oc3cc(O)ccc3cc2C(N)=O)cc1,-15%,0.89µM*,-12,-2,0.89µM*
O=C(O)CCCc1nc(-c2ccc(Cl)cc2)no1,0%,0.35µM*,8,-1,?
CC(C)Nc1oc(-c2ccccc2)nc1-c1cccc2ccccc12,·,0%,·,·,4%
NNC(=O)c1cc2cc3ccccc3nc2s1,-19%,13µM*,6,-1,-11%
CC(C)=C1C2CCC1C1C(=O)N(c3nc(-c4ccccc4)c(C)s3)C(=O)C21 (configuration not stated),-2%,13%,?,-5,-7%
Clc1ccc(/C=C/c2nc3ccccc3[nH]2)c(Cl)c1,-12%,?,-16,?,7.1µM*
O=C(Nc1ccn(CCCNCC2CCCO2)c(=O)n1)OCc1ccccc1 (configuration not stated),6%,·,·,·,·
COc1ccc(C2CC2C(=O)c2ccccn2)cc1 (configuration not stated),4%,21%,-5,14,11%
O=C(COc1coc(CN2CCN(c3ccccc3F)CC2)cc1=O)NC1CCCC1,2%,·,-31,1,·
Cn1cc(CN2CCCC(C(=O)Nc3ccc(-c4cccc(F)c4)cc3)C2)cn1 (configuration not stated),8.9µM*,-11%,-3,0,-20%
CCn1cc(C(=O)O)c(=O)c2cnc(N3CCN(C(=S)NC(=O)c4ccccc4)CC3)nc21,-1%,2.5µM*,1,3,1%
CCOc1ccc2c(c1)C(=NNC(=O)c1ccncc1)c1cc(OCC)ccc1-2,-4%,1.1µM*,-19,?,0.89µM*
CC12CCC=CC1C(c1cccc([N+](=O)[O-])c1)N(Cc1ccccc1)C2=O (configuration not stated),·,?,·,·,-6%
O=c1[nH]c2ccc(Cl)cc2c(-c2ccccc2)c1[N+](=O)[O-],13%,1.3µM*,2,1,-9%
Cn1c(C(C#N)C(=O)Cc2cccc3ccccc23)nc2ccccc21 (configuration not stated),-2%,0.79µM*,?,1,?
COc1ccc(C2c3cc(OC)c(OC)cc3CCN2C(=O)c2ccccc2Br)cc1OC (configuration not stated),10%,40%,14,1,?
O=C(COc1ccccc1Cl)c1ccc2c(c1)CCCC2,15%,14µM*,-9,17,?
CCOC(=O)CN1N=C(c2ccc(Cl)s2)CSC1=O,5%,10%,-23,?,-13%
C=CCSc1nc2ccccc2n1C(=O)/C=C/c1ccc(OC)c(OC)c1,·,5µM*,-6,6,11µM*
COc1cc(NS(=O)(=O)c2ccc(C)cc2)c2ncccc2c1,-10%,1µM*,6,2,0.79µM*
CN(C)c1nc(N)c(C(=O)N=C(N)N)nc1Cl,-12%,·,·,·,·
COc1ccc(-c2nnnn2C)cc1S(=O)(=O)Nc1ccc(C)cc1C,0%,-2%,5,2,-17%
O=C(/C=C/c1ccccc1)Nc1nnc(-c2ccco2)o1,-6%,2.2µM*,-3,3,5µM*
CC(C)c1nc2sc3c(=S)nc[nH]c3c2c2c1CCC2,0%,3.2µM*,4,2,?
COc1cc(C(O)c2nc3ccccc3s2)cc(OC)c1OC (configuration not stated),-14%,?,5,2,10µM*
CCOC(=O)C(NC(=O)Nc1ccc(O)cc1)(c1ccccc1)C(F)(F)F (configuration not stated),6%,34%,11,21,-1%
